Assay results taken from the supplement of paper PMC3334620.
In all, about 33,000 sequences were measured (“E-score (-0.5 to 0.5)”: median about -0.054, highest 2% from about 0.39 on). The sample holds the highest values, similar sequences and a random draw of the others, so the mix is not that of the screen.

The sequences below were run against Ylr278c (UniProt Q05854) (assay: PBM E-score (8-mer binding enrichment) (E-score (-0.5 to 0.5)); higher = stronger / more preferred TF binding). Conditions: protein concentration: 200 nM; construct: GST-DNA-binding domain.
Sequence of UniProt Q05854 (Q05854 whole entry, the tested form may be a part): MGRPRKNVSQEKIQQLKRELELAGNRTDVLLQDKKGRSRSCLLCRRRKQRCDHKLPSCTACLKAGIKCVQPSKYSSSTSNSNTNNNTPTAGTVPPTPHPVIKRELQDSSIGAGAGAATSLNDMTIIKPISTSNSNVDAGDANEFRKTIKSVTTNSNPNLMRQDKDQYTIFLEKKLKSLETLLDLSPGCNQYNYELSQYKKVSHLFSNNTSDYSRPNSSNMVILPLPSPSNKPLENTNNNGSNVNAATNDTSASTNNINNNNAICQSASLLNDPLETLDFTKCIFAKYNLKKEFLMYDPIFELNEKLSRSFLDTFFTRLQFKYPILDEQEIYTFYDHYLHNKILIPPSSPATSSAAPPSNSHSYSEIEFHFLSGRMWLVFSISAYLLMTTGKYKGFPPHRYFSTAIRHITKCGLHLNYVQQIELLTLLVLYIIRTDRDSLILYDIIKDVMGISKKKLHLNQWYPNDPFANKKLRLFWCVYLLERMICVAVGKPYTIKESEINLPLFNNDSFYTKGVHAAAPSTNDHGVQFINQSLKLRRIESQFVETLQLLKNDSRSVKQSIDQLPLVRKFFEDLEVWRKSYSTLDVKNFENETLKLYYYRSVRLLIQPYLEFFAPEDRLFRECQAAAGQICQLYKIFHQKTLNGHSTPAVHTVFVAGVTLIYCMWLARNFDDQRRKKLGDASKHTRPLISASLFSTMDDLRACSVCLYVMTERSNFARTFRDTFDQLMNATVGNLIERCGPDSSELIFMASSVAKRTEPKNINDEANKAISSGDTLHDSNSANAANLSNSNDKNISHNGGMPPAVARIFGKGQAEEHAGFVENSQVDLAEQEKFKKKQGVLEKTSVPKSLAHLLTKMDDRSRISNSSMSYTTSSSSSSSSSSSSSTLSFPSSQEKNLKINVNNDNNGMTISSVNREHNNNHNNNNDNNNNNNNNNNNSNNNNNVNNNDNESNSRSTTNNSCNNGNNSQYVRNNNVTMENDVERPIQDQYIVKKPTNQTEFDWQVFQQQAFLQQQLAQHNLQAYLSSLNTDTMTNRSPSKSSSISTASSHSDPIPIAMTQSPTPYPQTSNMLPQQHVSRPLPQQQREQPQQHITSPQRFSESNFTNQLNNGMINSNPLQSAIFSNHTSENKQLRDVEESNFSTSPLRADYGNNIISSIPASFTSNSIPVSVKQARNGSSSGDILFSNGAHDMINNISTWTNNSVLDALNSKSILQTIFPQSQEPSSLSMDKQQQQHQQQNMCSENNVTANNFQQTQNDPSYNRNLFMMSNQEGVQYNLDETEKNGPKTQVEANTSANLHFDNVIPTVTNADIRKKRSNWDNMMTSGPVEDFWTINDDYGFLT
Procedure: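 Universal 'all 10-mer' protein binding microarrays (Agilent AMADID 015681) probed with GST-tagged S. cerevisiae TFs (full-length or DBD) made by in vitro transcription/translation (PURExpress), about 100-200 nM. Bound TF was detected with fluorescent anti-GST. Each ungapped 8-mer (which stands for itself and its reverse complement) is scored by the PBM enrichment score (E-score), a modified Wilcoxon-Mann-Whitney statistic from -0.5 to +0.5, computed with the Universal PBM Analysis Suite. Scale: above 0.35 generally sequence-specific binding.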

Row | Sequence | PBM E-score
1 | ACGCGAAC | -0.00887
2 | CGGGGATA | 0.349
3 | ACCGCCCA | 0.154
4 | AATTCCGC | 0.456
5 | CGCTAGGC | -0.0311
6 | AGGTCCGG | 0.418
7 | CGGGTGAG | 0.167
8 | CGTAAGGC | -0.161
9 | CACCGAAG | 0.167
10 | AGTATCAC | -0.0655
11 | CTTGCAAA | 0.034
12 | AATTCCAA | -0.00843
13 | CGCCCGAA | 0.111
14 | AGCTCCTG | -0.0626
15 | CCGGAGCA | 0.473
16 | GTACCAGA | -0.28
17 | AGCCGTAT | -0.0908
18 | TACGGTCA | 0.0722
19 | ATAGCGAA | -0.144
20 | GATCGGGC | 0.184
21 | AACCGGTC | 0.198
22 | GTGCAACA | -0.184
23 | ATGCTCCC | -0.0848
24 | CATTTGAG | -0.0532

Row | Sequence | PBM E-score
25 | GTTTCGAA | -0.0713
26 | AAATTCAA | 0.0115
27 | AGGGTTAG | -0.249
28 | TCATCGGA | 0.408
29 | CGCCGTAA | 0.28
30 | CATAGGAC | -0.146
31 | CGAGCAAC | -0.00501
32 | AATTTCGT | -0.0607
33 | CGGAGTTC | 0.494
34 | GCGATGCC | 0.0401
35 | CACCCGGA | 0.365
36 | ATTGACCA | -0.196
37 | ATTCGGAA | 0.36
38 | CCCTGTCA | -0.228
39 | GCTCAGGA | -0.173
40 | ATGGTGTG | -0.23
41 | TATTCCAA | -0.177
42 | CCGGTTGA | 0.303
43 | TACTCCAA | -0.243
44 | CTTTCATC | -0.135
45 | CGGAGGAG | 0.417
46 | CGAGCTTC | 0.028
47 | AGGTGCAC | 0.0215
48 | CGTCTCTC | -0.00934

Row | Sequence | PBM E-score
49 | AACATGAC | -0.0624
50 | AAATAGCC | -0.00231
51 | CGGAATTC | 0.464
52 | AGCTAGTA | -0.114
53 | GAGGGTCC | 0.173
54 | ATCAAGAC | -0.00757
55 | CATTCTCC | 0.191
56 | ACGCCCCG | 0.229
57 | ACTTCCGG | 0.435
58 | GAGCTGGA | 0.0426
59 | CTTCCGAC | 0.273
60 | ATCGGAAT | 0.443
61 | AACTCCCG | 0.365
62 | AGGCCGAC | 0.324
63 | CCGATTAA | 0.333
64 | ACCGGAAC | 0.428
65 | CCCCTCGC | -0.239
66 | AGGAGCTA | -0.144
67 | AATCGGAA | 0.416
68 | GAGGCTTA | -0.0425
69 | CATCACAG | -0.108
70 | GCAGTTCC | 0.169
71 | CAATTCCC | 0.19
72 | TAATGGGA | -0.256

Row | Sequence | PBM E-score
73 | AGTTCCTG | -0.0874
74 | ACTCCGCA | 0.452
75 | GTGCCGTA | 0.0749
76 | CACTCCAC | -0.139
77 | ACACCGGA | 0.416
78 | CTCGGAGA | 0.449
79 | CCCGCGGA | 0.409
80 | ATGTTCCG | 0.429
81 | CCGGGGAA | 0.399
82 | CTAGGCTA | -0.193
83 | CAATCGGG | 0.219
84 | ACTCCCGG | 0.396
85 | CACCGATA | 0.194
86 | AAACCCGG | 0.428
87 | ACACTGCC | 0.154
88 | ATGTTAGC | -0.0158
89 | TAAGTATA | -0.0135
90 | GTCTCCAA | -0.111
91 | ACTCCAAA | -0.118
92 | TACTCATA | -0.285
93 | CCGCCGCC | 0.304
94 | ATTCCGAA | 0.456
95 | CTGAATTC | -0.0397
